Assay in all cases: DAPPL (digital affinity profiling via proximity ligation, sequencing); 10 mM Tris-HCl pH 7.5, 50 mM NaCl, 1 mM DTT, 4% glycerol, room temperature, 30 min; GST-TFs on glutathione beads, 16-mer random dsDNA library, 0.1% formaldehyde crosslink after washing; high values mean tight binding
The target of experiment [1] is T1, FEV (Homo sapiens, UniProt Q99581 1-238).
T1 sequence: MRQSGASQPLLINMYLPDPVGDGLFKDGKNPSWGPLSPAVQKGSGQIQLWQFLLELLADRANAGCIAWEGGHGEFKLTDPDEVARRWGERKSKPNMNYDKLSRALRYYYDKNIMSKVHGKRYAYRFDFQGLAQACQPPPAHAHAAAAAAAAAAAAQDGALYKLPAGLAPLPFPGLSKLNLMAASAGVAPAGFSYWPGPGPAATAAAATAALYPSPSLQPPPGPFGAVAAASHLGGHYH
As to conditions: protein: recombinant; tags: N-terminal GST; dsDNA, one strand shown. The gist of the method: (§1)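 Yeast served to express human transcription factors as GST fusions, which were then captured on glutathione beads and labelled with DNA barcodes. Pooled with a tag-only sample, they were incubated with 200 nmole of a 16-mer random double-stranded DNA library for 30 min at room temperature in Tris/NaCl/DTT/glycerol buffer, washed, crosslinked with 0.1% formaldehyde, ligated by proximity, amplified by PCR and sequenced. Dividing each hexamer's read frequency for a factor by its frequency for the tag-only sample gives the binding signal.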

Experiment [2] concerns the target ETV5 (Homo sapiens, UniProt P41161 1-510). The conditions noted are these: protein: recombinant; tags: N-terminal GST; dsDNA, one strand shown. Put shortly: as §1
Experiment [3] has as its target HSF1 (Homo sapiens, UniProt Q00613 1-529). As to conditions: protein: recombinant; tags: N-terminal GST; chain copies: 3; dsDNA, one strand shown. Put shortly: as §1
In experiment [4] the target is T2, SPIC (Homo sapiens, UniProt Q8N5J4 1-248).
T2 sequence: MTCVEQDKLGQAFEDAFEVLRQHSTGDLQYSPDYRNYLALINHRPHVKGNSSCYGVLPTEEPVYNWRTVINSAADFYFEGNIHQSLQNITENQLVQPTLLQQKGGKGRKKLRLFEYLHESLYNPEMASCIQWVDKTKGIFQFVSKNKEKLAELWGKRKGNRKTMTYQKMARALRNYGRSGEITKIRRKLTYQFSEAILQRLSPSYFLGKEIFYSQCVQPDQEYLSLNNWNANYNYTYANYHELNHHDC
The conditions noted are these: protein: recombinant; tags: N-terminal GST; dsDNA, one strand shown. Put shortly:
as §1

Experiment [5] addresses ELF4 (Homo sapiens, UniProt Q99607 1-663). The conditions noted are these: protein: recombinant; tags: N-terminal GST; dsDNA, one strand shown. Put shortly: as §1
Experiment [6] has as its target T3, ELK4 (Homo sapiens, UniProt P28324-2 1-405).
T3 sequence: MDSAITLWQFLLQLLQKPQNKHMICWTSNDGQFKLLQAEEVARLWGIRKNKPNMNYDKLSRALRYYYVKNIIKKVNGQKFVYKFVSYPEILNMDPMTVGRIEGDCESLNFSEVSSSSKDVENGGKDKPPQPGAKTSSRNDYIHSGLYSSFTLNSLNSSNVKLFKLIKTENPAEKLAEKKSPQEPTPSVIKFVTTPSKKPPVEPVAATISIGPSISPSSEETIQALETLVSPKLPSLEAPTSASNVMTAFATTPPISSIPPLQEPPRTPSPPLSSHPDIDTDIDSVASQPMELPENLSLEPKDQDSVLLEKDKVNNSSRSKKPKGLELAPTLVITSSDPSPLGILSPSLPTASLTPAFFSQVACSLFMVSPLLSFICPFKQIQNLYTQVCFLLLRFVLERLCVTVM
As to conditions: protein: recombinant; tags: N-terminal GST; dsDNA, one strand shown. The gist of the method: as §1

Experiment [7] deals with T4, ETV2 (Homo sapiens, UniProt O00321 1-342).
T4 sequence: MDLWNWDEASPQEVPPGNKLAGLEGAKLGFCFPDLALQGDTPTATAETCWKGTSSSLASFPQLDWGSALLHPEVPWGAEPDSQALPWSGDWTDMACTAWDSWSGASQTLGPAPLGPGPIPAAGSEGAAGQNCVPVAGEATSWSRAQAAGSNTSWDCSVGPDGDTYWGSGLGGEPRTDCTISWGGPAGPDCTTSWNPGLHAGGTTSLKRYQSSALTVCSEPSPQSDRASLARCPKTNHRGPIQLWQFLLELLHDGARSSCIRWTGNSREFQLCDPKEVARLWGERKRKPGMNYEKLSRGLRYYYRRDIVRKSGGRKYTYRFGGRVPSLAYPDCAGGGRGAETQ
The conditions noted are these: protein: recombinant; tags: N-terminal GST; dsDNA, one strand shown. The gist of the method: as §1

Experiment [8] has as its target T5, ELF3 (Homo sapiens, UniProt P78545 1-371).
T5 sequence: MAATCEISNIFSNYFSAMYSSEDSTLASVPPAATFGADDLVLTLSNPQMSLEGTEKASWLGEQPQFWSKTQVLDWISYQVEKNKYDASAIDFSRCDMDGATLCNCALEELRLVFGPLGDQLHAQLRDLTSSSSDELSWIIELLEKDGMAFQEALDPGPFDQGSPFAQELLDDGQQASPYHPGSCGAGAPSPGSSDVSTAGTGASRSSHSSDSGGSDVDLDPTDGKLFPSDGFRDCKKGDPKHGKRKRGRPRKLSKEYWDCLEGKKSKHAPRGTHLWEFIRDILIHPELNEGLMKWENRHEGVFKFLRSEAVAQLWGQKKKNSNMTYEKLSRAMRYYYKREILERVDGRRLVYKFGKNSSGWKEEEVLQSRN
As to conditions: protein: recombinant; tags: N-terminal GST; dsDNA, one strand shown. Put shortly:
as §1

For experiment [9], the target named is CRX (Homo sapiens, UniProt O43186 1-299). As to conditions: protein: recombinant; tags: N-terminal GST; dsDNA, one strand shown. The gist of the method:
as §1

Experiment [10] concerns the target ETV1 (Homo sapiens, UniProt P50549 1-477). As to conditions: protein: recombinant; tags: N-terminal GST; dsDNA, one strand shown. Put shortly:
as §1

Drawing on publication PMC7862700, “An all-to-all approach to the identification of sequence-specific readers for epigenetic DNA modifications on cytosine”, this text covers binding signal for eight sequences.

Chain of HSF1 (Q00613 whole entry): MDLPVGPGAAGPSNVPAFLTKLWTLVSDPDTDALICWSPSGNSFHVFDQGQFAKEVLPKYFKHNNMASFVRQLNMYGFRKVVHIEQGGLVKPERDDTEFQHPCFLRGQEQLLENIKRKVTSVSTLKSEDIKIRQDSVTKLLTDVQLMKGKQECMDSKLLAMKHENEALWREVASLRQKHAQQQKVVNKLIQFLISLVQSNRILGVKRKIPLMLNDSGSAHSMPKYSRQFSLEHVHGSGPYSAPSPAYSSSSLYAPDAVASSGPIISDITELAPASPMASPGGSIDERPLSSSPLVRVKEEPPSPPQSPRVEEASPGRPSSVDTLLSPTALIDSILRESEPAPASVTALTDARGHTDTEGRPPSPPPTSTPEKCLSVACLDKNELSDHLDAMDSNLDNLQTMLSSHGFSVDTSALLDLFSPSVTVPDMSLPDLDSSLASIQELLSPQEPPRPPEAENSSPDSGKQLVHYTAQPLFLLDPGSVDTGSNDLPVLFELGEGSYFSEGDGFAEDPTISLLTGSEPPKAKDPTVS
Chain of ETV5 (P41161 whole entry): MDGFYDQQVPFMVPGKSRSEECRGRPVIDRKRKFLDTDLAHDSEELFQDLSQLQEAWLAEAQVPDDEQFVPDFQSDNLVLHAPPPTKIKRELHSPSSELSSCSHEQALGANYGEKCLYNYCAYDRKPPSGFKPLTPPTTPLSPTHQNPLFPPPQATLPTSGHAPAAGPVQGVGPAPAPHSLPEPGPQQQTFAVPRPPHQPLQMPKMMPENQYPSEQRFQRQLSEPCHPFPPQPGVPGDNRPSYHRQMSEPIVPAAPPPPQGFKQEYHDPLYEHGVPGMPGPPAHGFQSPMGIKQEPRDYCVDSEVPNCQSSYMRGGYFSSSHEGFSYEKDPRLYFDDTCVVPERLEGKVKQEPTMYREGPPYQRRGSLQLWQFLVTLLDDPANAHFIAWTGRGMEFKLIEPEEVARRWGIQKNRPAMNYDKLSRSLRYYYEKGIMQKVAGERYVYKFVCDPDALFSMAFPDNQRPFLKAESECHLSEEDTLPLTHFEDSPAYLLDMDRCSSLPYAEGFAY
Chain of ETV1 (P50549 whole entry): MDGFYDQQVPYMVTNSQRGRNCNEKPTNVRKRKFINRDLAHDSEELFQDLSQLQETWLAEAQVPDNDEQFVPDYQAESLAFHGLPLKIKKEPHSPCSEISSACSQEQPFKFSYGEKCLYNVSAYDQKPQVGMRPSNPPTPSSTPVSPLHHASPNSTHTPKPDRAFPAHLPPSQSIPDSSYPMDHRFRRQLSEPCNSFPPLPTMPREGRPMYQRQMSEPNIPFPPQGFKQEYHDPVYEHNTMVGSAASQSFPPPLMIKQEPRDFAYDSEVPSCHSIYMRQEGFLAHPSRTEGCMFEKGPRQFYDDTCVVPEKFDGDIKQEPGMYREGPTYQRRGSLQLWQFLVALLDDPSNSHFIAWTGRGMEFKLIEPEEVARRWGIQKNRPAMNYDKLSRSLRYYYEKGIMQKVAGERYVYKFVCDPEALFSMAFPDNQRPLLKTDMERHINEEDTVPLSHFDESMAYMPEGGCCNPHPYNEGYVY
Chain of ELF4 (Q99607 whole entry): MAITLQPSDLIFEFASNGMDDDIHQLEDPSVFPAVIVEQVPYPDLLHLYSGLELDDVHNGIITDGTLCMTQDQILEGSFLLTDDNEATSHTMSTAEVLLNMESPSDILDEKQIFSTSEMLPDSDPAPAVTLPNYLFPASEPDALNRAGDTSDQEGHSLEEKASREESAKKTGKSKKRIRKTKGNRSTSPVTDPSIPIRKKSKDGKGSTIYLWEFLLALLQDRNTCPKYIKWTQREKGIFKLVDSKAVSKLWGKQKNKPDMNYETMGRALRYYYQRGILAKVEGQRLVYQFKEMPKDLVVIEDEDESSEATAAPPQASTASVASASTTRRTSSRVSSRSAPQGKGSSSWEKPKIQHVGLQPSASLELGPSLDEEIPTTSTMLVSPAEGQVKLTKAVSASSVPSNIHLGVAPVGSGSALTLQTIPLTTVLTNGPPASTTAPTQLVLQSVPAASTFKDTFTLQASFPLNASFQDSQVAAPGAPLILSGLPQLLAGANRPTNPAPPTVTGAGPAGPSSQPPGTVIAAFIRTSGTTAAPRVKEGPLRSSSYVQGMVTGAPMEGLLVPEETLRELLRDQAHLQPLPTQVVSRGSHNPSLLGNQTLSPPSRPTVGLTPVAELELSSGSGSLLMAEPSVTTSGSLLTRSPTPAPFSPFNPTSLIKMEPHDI
Chain of CRX (O43186 whole entry): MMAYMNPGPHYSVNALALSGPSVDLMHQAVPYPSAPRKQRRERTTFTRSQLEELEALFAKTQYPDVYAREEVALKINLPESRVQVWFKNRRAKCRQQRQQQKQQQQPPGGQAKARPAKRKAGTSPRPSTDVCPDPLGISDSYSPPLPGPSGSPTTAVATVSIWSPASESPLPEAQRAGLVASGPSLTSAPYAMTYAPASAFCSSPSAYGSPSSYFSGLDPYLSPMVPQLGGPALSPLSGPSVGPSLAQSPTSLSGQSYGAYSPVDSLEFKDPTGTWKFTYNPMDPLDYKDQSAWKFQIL

On to GCTATT, for which the binding signal was 1.29 fold enrichment (6-mer frequency, TF over GST control) in [1]; 1.3 fold enrichment (6-mer frequency, TF over GST control) in experiment [2]; 1.22 fold enrichment (6-mer frequency, TF over GST control) in [3]; 1.38 fold enrichment (6-mer frequency, TF over GST control) in [4]; 1.38 fold enrichment (6-mer frequency, TF over GST control) in experiment [5]; 1.56 fold enrichment (6-mer frequency, TF over GST control) in experiment [6]. Also, the binding signal is 1.41 fold enrichment (6-mer frequency, TF over GST control) in experiment [7]; 1.45 fold enrichment (6-mer frequency, TF over GST control) in experiment [8]; 1.38 fold enrichment (6-mer frequency, TF over GST control) in experiment [9]; 1.3 fold enrichment (6-mer frequency, TF over GST control) in [10].
As to AATGCG, the binding signal in [1] was 1.27 fold enrichment (6-mer frequency, TF over GST control); in experiment [2], 1.2 fold enrichment (6-mer frequency, TF over GST control); in experiment [3] it was 1.13 fold enrichment (6-mer frequency, TF over GST control); in experiment [4] it was 1.22 fold enrichment (6-mer frequency, TF over GST control); in [5], 1.33 fold enrichment (6-mer frequency, TF over GST control); in [6] it was 1.25 fold enrichment (6-mer frequency, TF over GST control). Besides, the binding signal was 1.34 fold enrichment (6-mer frequency, TF over GST control) in experiment [7]; 1.43 fold enrichment (6-mer frequency, TF over GST control) in experiment [8]; 1.36 fold enrichment (6-mer frequency, TF over GST control) in experiment [9]; 1.3 fold enrichment (6-mer frequency, TF over GST control) in [10].
For TTCAAG, the binding signal in [1] was 1.2 fold enrichment (6-mer frequency, TF over GST control); in experiment [2], 1.23 fold enrichment (6-mer frequency, TF over GST control); in [3], 1.49 fold enrichment (6-mer frequency, TF over GST control); in experiment [4] it was 1.24 fold enrichment (6-mer frequency, TF over GST control); in experiment [5] it was 1.29 fold enrichment (6-mer frequency, TF over GST control); in experiment [6] it was 1.32 fold enrichment (6-mer frequency, TF over GST control). Also, the binding signal in experiment [7] was 1.1 fold enrichment (6-mer frequency, TF over GST control); in [8] it was 1.23 fold enrichment (6-mer frequency, TF over GST control); in [9], 1.18 fold enrichment (6-mer frequency, TF over GST control); in experiment [10] it was 1.29 fold enrichment (6-mer frequency, TF over GST control).
AGATTT: the binding signal in experiment [1] was 1.16 fold enrichment (6-mer frequency, TF over GST control); in experiment [2] it was 1.2 fold enrichment (6-mer frequency, TF over GST control); in experiment [3] it was 1.75 fold enrichment (6-mer frequency, TF over GST control); in [4], 1.06 fold enrichment (6-mer frequency, TF over GST control); in [5], 1.16 fold enrichment (6-mer frequency, TF over GST control); in [6], 1.25 fold enrichment (6-mer frequency, TF over GST control). For the same sequence, the binding signal in [7] was 1.05 fold enrichment (6-mer frequency, TF over GST control); in experiment [8] it was 1.21 fold enrichment (6-mer frequency, TF over GST control); in [9], 1.84 fold enrichment (6-mer frequency, TF over GST control); in experiment [10] it was 1.15 fold enrichment (6-mer frequency, TF over GST control).
For the sequence AATGAC, the binding signal in experiment [1] is 1.47 fold enrichment (6-mer frequency, TF over GST control); in [2] it was 1.35 fold enrichment (6-mer frequency, TF over GST control); in experiment [3], 1.22 fold enrichment (6-mer frequency, TF over GST control); in experiment [4], 1.36 fold enrichment (6-mer frequency, TF over GST control); in experiment [5], 1.37 fold enrichment (6-mer frequency, TF over GST control); in experiment [6], 1.35 fold enrichment (6-mer frequency, TF over GST control). Further, the binding signal in experiment [7] is 1.4 fold enrichment (6-mer frequency, TF over GST control); in experiment [8] it was 1.49 fold enrichment (6-mer frequency, TF over GST control); in experiment [9], 1.16 fold enrichment (6-mer frequency, TF over GST control); in experiment [10], 1.4 fold enrichment (6-mer frequency, TF over GST control).
Take GCTTGC: the binding signal is 1.2 fold enrichment (6-mer frequency, TF over GST control) in experiment [1]; 1.22 fold enrichment (6-mer frequency, TF over GST control) in experiment [2]; 1.1 fold enrichment (6-mer frequency, TF over GST control) in experiment [3]; 1.44 fold enrichment (6-mer frequency, TF over GST control) in experiment [4]; 1.09 fold enrichment (6-mer frequency, TF over GST control) in experiment [5]; 1.34 fold enrichment (6-mer frequency, TF over GST control) in experiment [6]. Moreover, the binding signal was 1.31 fold enrichment (6-mer frequency, TF over GST control) in [7]; 1.03 fold enrichment (6-mer frequency, TF over GST control) in experiment [8]; 1.14 fold enrichment (6-mer frequency, TF over GST control) in experiment [9]; 1.25 fold enrichment (6-mer frequency, TF over GST control) in experiment [10].
For TATGGA, the binding signal in [1] is 1.05 fold enrichment (6-mer frequency, TF over GST control); in [2], 1.12 fold enrichment (6-mer frequency, TF over GST control); in experiment [3], 1.33 fold enrichment (6-mer frequency, TF over GST control); in experiment [4], 1.14 fold enrichment (6-mer frequency, TF over GST control); in experiment [5] it was 1.07 fold enrichment (6-mer frequency, TF over GST control); in [6], 1 fold enrichment (6-mer frequency, TF over GST control). For the same sequence, the binding signal in experiment [7] was 1.25 fold enrichment (6-mer frequency, TF over GST control); in [8], 1.15 fold enrichment (6-mer frequency, TF over GST control); in experiment [9], 1.4 fold enrichment (6-mer frequency, TF over GST control); in experiment [10] it was 1.12 fold enrichment (6-mer frequency, TF over GST control).
For TACTTG, the binding signal in [1] is 1.22 fold enrichment (6-mer frequency, TF over GST control); in experiment [2] it was 1.26 fold enrichment (6-mer frequency, TF over GST control); in experiment [3] it was 1.26 fold enrichment (6-mer frequency, TF over GST control); in [4] it was 1.35 fold enrichment (6-mer frequency, TF over GST control); in experiment [5], 1.39 fold enrichment (6-mer frequency, TF over GST control); in experiment [6], 1.38 fold enrichment (6-mer frequency, TF over GST control). Moreover, the binding signal in experiment [7] is 1.46 fold enrichment (6-mer frequency, TF over GST control); in [8], 1.54 fold enrichment (6-mer frequency, TF over GST control); in experiment [9] it was 1.5 fold enrichment (6-mer frequency, TF over GST control); in [10], 1.54 fold enrichment (6-mer frequency, TF over GST control).
